# Measurements reported in the supplement of paper PMC9446081.
# ± gives the standard deviation of the averaged measurements.
# Biological target: T1, MurF (UniProt P11880)
# T1 sequence (whole entry): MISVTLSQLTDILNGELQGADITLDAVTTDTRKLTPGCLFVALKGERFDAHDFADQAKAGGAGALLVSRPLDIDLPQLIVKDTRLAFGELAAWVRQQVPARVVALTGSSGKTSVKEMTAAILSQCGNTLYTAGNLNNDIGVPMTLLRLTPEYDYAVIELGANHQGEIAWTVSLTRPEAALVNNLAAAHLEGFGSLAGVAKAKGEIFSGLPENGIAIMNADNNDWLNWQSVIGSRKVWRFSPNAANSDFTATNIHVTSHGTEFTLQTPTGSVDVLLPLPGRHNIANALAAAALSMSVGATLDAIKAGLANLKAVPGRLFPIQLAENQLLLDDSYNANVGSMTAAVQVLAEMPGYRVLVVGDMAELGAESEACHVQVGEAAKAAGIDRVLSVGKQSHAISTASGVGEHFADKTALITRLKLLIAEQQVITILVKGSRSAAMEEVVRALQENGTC
# Experiment: relative enzymatic activity vs untreated control (fraction); higher = less inhibition
# Conditions: 100 µM; incubation time: 2 h at 37 C
# Method: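 In vitro enzymatic inhibition assays (ProFoldin kits) for 12 purified essential E. coli enzymes or complexes, each treated with 218 active antibacterial compounds at 100 µM for 2 h at 37°C. Read-outs were fluorescence or absorbance (phosphate detection, dye binding), converted to activity via standard curves and expressed relative to untreated DMSO controls.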
row,Compound,relative enzymatic activity
1,O=[N+]([O-])C(Br)(CO)CO,0.946 ± 0.23
2,CC(=O)[O][Hg][c]1ccccc1,1.08 ± 0.26
3,CN[C@H]1C[C@@H](N)[C@H](O)[C@@H](O[C@@H]2O[C@H](CO)[C@H](O)[C@@H]3O[C@@]4(O[C@H]23)O[C@H]([C@@H](N)CO)[C@H](O)[C@H](O)[C@H]4O)[C@@H]1O,1.17 ± 0.035
4,CN(C)[C@@H]1C(=O)C(C(N)=O)=C(O)[C@@]2(O)C(O)=C3C(=O)c4c(O)cccc4[C@](C)(O)[C@H]3C[C@@H]12,0.983 ± 0.2
5,Cn1ncnc2c(=O)n(C)c(=O)nc1-2,0.797 ± 0.21
6,O=[N+]([O-])c1ccc(N(CCO)CCO)c2c1no[n+]2[O-],0.923 ± 0.15
7,COP(=S)(OC)Oc1cc(Cl)c(Cl)cc1Cl,1.05 ± 0.2
8,CCn1cc(C(=O)[O-])c(=O)c2cc3c(cc21)OCO3.[K+],0.962 ± 0.22
9,CCCCCCCCCCCCCCCC[n+]1ccccc1,0.08 ± 0.011
10,C[CH2][Hg][S]c1ccccc1C(=O)[O-].[Na+],0.982 ± 0.28
11,CC(=O)Oc1ccc(Cl)c2cccnc12,0.983 ± 0.21
12,Oc1cc(Cl)ccc1Oc1ccc(Cl)cc1Cl,1.12 ± 0.27
13,O=C1C=C2C(=CCOC2O)O1 (centres undefined),0.903 ± 0.18
14,Cc1nc2c(=O)n(C)c(=O)nc-2n(C)n1,0.965 ± 0.26
15,CN1C(=O)[C@]23CC4=CC=C[C@H](O)[C@H]4N2C(=O)[C@@]1(CO)SS3,0.973 ± 0.26
16,CN(C)[C@@H]1C(=O)[C@H](C(N)=O)C(=O)[C@@]2(O)C(=O)[C@@H]3C(=O)c4c(O)cccc4[C@@](C)(O)[C@H]3C[C@@H]12,0.998 ± 0.19
17,CNC1C(O)C(OC2C(N)CC(N)C(OC3OC(C(C)O)C(O)C(O)C3N)C2O)OCC1(C)O (centres undefined),0.95 ± 0.18
18,CCCCCCCCCCCCCCCC[n+]1ccccc1.[Cl-],0.0685 ± 0.0074
19,Cc1c(N)nc([C@H](CC(N)=O)NC[C@@H](N)C(N)=O)nc1C(=O)N[C@H](C(=O)N[C@@H](C)[C@H](O)[C@@H](C)C(=O)N[C@@H](C(=O)NCCc1nc(-c2nc(C(=O)NCCC[S+](C)C)cs2)cs1)[C@@H](C)O)[C@@H](O[C@H]1O[C@H](CO)[C@H](O)[C@@H](O)[C@H]1O[C@H]1O[C@H](CO)[C@@H](O)[C@H](OC(N)=O)[C@@H]1O)c1cnc[nH]1,1.15 ± 0.074
20,Cc1c(N)nc([C@H](CC(N)=O)NC[C@@H](N)C(N)=O)nc1C(=O)N[C@H](C(=O)N[C@@H](C)[C@H](O)[C@@H](C)C(=O)N[C@@H](C(=O)NCCc1nc(-c2nc(C(=O)NCCC[S+](C)C)cs2)cs1)[C@@H](C)O)[C@@H](O[C@H]1O[C@H](CO)[C@H](O)[C@@H](O)[C@H]1O[C@H]1O[C@H](CO)[C@@H](O)[C@H](OC(N)=O)[C@@H]1O)c1c[nH]cn1,0.537 ± 0.75
21,[O-][n+]1ccccc1[S][Zn][S]c1cccc[n+]1[O-],0.973 ± 0.15
22,O=S(=O)(O)O.Oc1cccc2cccnc12,0.951 ± 0.29
23,CN(C)[C@@H]1C(=O)[C@@H](C(N)=O)C(=O)[C@@]2(O)C(=O)[C@H]3C(=O)c4c(O)ccc(Cl)c4[C@@](C)(O)[C@H]3C[C@@H]12,1.2 ± 0.021
24,CCCCCCCCCCCCCCCC[N+](C)(C)C.[Br-],0.112 ± 0.021
